PubChem BioAssay AID1434 (Sanford-Burnham Center for Chemical Genomics, 2008)
Where “and” joins values, the source holds several entries; their conditions need not be identical. Identical values can stand only once. Out of some 220,000 compounds screened, about 1,600 (0.73%) were called active.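 Rule for the calls: active = mean inhibition across duplicate retests at 20 µM reaching about 50% (limit read from the data); inactive = the rest, inconclusive results apart.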 The list comes from a sample in which actives are over-represented; it also holds similar structures and randomly drawn compounds.

Molecular target: Runt-related transcription factor 1 (Homo sapiens) + Core-binding factor subunit beta (Homo sapiens) (UniProt Q01196+Q13951)
Sequence (Q01196 whole entry, looked up, the tested form may be a part): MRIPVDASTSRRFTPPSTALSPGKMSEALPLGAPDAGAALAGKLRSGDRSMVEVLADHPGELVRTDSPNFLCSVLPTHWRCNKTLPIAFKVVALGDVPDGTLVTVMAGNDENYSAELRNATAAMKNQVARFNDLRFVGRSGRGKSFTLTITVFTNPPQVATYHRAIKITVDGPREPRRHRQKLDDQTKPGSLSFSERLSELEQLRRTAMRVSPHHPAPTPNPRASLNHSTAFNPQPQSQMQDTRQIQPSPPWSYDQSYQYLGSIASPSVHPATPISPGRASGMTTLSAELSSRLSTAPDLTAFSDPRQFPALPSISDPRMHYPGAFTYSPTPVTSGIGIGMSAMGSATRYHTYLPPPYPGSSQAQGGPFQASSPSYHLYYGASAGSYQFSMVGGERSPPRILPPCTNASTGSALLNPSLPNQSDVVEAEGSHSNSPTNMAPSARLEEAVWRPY
Sequence (Q13951 whole entry, looked up, the tested form may be a part): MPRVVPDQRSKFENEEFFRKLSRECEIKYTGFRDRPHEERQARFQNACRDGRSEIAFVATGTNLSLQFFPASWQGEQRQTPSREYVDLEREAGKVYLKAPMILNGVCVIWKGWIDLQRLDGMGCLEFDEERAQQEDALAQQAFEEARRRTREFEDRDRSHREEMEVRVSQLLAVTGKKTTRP
Experiment: disruptors of Runt domain/CBFb-SMMHC interaction – biochemical, FRET, Cerulean-Runt, Venus-CBFb-SMMHC, uHTS, primary screen (AID 1434);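 note: 0% = DMSO wells and 100% = wells with excess untagged CBFb-SMMHC; inhibitors lower the FRET ratio by blocking Runt binding to CBFb-SMMHC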
Details: Cerulean-Runt/Venus-CBFb-SMMHC FRET ratio 530/480, 1 h, at 20 µM, stronger effect = higher value

With `Cc1cc2oc(=O)cc(CN3CCN(S(=O)(=O)c4cccs4)CC3)c2cc1C(C)C` the inhibition was -6.5% (inactive).
With `CN1CCNC(=O)C1CC(=O)N1CC=C(c2ccc(F)cc2)CC1` (centres undefined) the inhibition was -7.4% (inactive).
For `COc1ccc(Cc2nnc(NC(=O)c3cc(OC)c(OC)c(OC)c3)s2)cc1OC`, the inhibition was -2% (inactive).
For `N#CCc1ccc(OC(=O)c2cccnc2)cc1`, the inhibition was 3% (inactive).
In the case of `COc1cc(CNc2ncn[nH]2)ccc1OCc1ccccc1C`, the inhibition is reported as -0.6% (inactive).
For `CN(C)c1nc(N)nc(Cn2nnc(-c3ccc(C(F)(F)F)cc3)n2)n1`, the inhibition was 1.3% (inactive).
In the case of `C=CCn1c(SCC(N)=O)nnc1-c1cc2c(s1)CCC(CC)C2` (centres undefined), the inhibition is reported as -3.6% (inactive).
`N#CC1=C(N)Oc2cc(O)ccc2C1C1CCCCC1` (centres undefined) was tested, and the inhibition was 120% (active) and the inhibition (retest duplicate average) was 132%.
In the case of `N#Cc1ccc(Oc2ccc(C(F)(F)F)cc2NC(=O)c2ccc(F)cc2)cc1`, the inhibition is reported as -0.8% (inactive).
In the case of `CCN(CC)c1ccc2oc(=O)c(C)nc2c1`, the inhibition is reported as -81.6% (inactive).
In the case of `Fc1cc(F)c2nc(Nc3nc4c(F)cccc4s3)sc2c1`, the inhibition is reported as 4.2% (inactive).
With `CC(C)N(C)C(=O)CCc1nnc(CCc2c[nH]c3ccccc23)o1` the inhibition was -1.1% (inactive).
`COc1ccc2cc1Oc1ccc(cc1)C[C@H]1c3cc(c(OC)cc3CCN1C)Oc1c(O)c(OC)cc3c1[C@H](C2)N(C)CC3` was tested, and the inhibition was -0.6% (inactive).
In the case of `C/C(CC1CC(C)(C)OC1=O)=N/Nc1nc(-c2ccccc2)cs1` (centres undefined), the inhibition is reported as -0.6% (inactive).
`Cc1cc(C)c2nc(-c3ccco3)cc(C(=O)O)c2c1` was tested, and the inhibition was 21.4% (inactive).
`Cc1cc(C)nc(SC2CCCCC2NS(=O)(=O)c2ccc(Cl)cc2)n1` (centres undefined) was tested, and the inhibition was 2% (inactive).
`c1csc(-c2cn3c(n2)SCC3)c1` was tested, and the inhibition was -6.8% (inactive).
With `CC(=O)Oc1ccc2c(C)c(CC(C)O)c(=O)oc2c1` (centres undefined) the inhibition was 119% (active) and the inhibition (retest duplicate average) was 116%.
`CN1OC(COC(=O)c2ccc(Cl)cc2)CC1c1ccccc1` (centres undefined) was tested, and the inhibition was 3.2% (inactive).
`CN(C)C(=O)c1nc2ccc(Cl)cn2c1CN1CCN(c2ncccn2)CC1` was tested, and the inhibition was 0.6% (inactive).
For `N#Cc1c(C(F)(F)F)cc(-c2ccccc2)nc1SCC(=O)N1CCOCC1`, the inhibition was -9.3% (inactive).
With `CSc1sc(C)cc1C1C(C#N)=C(N)N(c2cccnc2)C2=C1C(=O)CCC2` (centres undefined) the inhibition was 76.1% (active) and the inhibition (retest duplicate average) was 73.7%.
In the case of `CC(C)CCNC(=O)C1CCC(CNc2c(N3CCC(C)CC3)c(=O)c2=O)CC1` (centres undefined), the inhibition is reported as -1.8% (inactive).
With `CCOC(=O)CNC(=O)CSc1nnc(-c2cccc(OC)c2)n1CC` the inhibition was 60.6% (active) and the inhibition (retest duplicate average) was 67.7%.
`O=C(CSc1ncn[nH]1)Nc1nsc(-c2ccccc2)n1` was tested, and the inhibition was 3.7% (inactive).
In the case of `COc1ccc(S(=O)(=O)Nc2ccc3oc(C)c(C(C)=O)c3c2)cc1`, the inhibition is reported as -0.7% (inactive).
`CN(C)NC(=O)c1csnc1-c1c(Cl)cccc1Cl` was tested, and the inhibition was 6% (inactive).
`COc1ccc2c(c1)CCc1cn3ncc(C#N)c3nc1-2` was tested, and the inhibition was 89.1% (active) and the inhibition (retest duplicate average) was 74.1%.
With `CC(=O)c1cc(C#N)c(N2CCCCC2)nc1C` the inhibition was -1.4% (inactive).
In the case of `C#CCNC(=O)C1=C[C@@H](c2ccccc2)[C@H](CCCO)[C@@H](OCC)O1`, the inhibition is reported as 1.4% (inactive).
`CC/C(=N\NC(=O)c1ccccc1Cl)c1ccc(Br)s1` was tested, and the inhibition was -0.6% (inactive).
`CCN(CC)c1ccc2cc(C(=O)O)c(=O)oc2c1` was tested, and the inhibition was 77.6% (active) and the inhibition (retest duplicate average) was 71.5%.
In the case of `COc1ccc(CCNC2=C(Cl)C(=O)N(Cc3ccccc3)C2=O)cc1OC`, the inhibition is reported as 92.2% (active) and the inhibition (retest duplicate average) is reported as 70.6%.
For `c1ccc(-n2cccc2)c(N2CCCCC2)c1`, the inhibition was -0.7% (inactive).
In the case of `CNC(=O)c1cccc2nc3ccccc3nc12`, the inhibition is reported as 9% (inactive).
`COc1ccc(C(=O)N/N=C2\CCS(=O)(=O)c3ccc(F)cc32)cc1OC` was tested, and the inhibition was -4.7% (inactive).
With `NC(=O)c1c(NC(=O)CSc2nc(N)cc(=O)[nH]2)sc2c1CCCC2` the inhibition was -8.6% (inactive).
In the case of `Cc1ccc(C2Nc3ccccc3C(=O)N2CCN2CCNC2=O)cc1` (centres undefined), the inhibition is reported as 2.4% (inactive).
For `O=C(CCc1ccccc1)Nc1ccc(NC(=O)C2CCCCC2)nc1`, the inhibition was -1% (inactive).
For `O=C(CC1CCCCC1)NCc1ccc(F)cc1`, the inhibition was -2% (inactive).
In the case of `O=C(NCc1ccco1)c1cccn2c(=O)c3c4c(sc3nc12)CCCC4`, the inhibition is reported as 0.4% (inactive).
For `NC(=O)C1(C(N)=O)OC1c1ccc(Cl)cc1Cl` (centres undefined), the inhibition was 1% (inactive).
With `O=c1c(Cl)c(NCc2ccc(F)cc2Cl)cnn1C12CC3CC(CC(C3)C1)C2` the inhibition was 3.5% (inactive).
In the case of `Cc1cc(C)c(C#N)c(SCc2[nH]nc3c2C(c2ccccc2)C(C#N)=C(N)O3)n1` (centres undefined), the inhibition is reported as -0.2% (inactive).
For `CCOc1cc(NC(=O)CCl)c(OCC)cc1NC(C)=O`, the inhibition was 1.1% (inactive).
For `COc1ccc(OCCCn2cccc2/C=C2/C(=N)N3OC(C)=CC3=NC2=O)cc1`, the inhibition was 0.8% (inactive).
For `c1ccc(-c2cc3c(NCC4COc5ccccc5O4)ncnc3s2)cc1` (centres undefined), the inhibition was 8.3% (inactive).
In the case of `O=C(CCc1ccccc1)NNc1ccc(F)cc1`, the inhibition is reported as -0.8% (inactive).
`COCc1cc(=O)oc2cc(NS(=O)(=O)c3ccc(C)cc3)ccc12` was tested, and the inhibition was 80.2% (active) and the inhibition (retest duplicate average) was 71.8%.
For `O=c1oc2cc(O)ccc2cc1-c1ccc(F)cc1`, the inhibition was 61.6% (active) and the inhibition (retest duplicate average) was 71.5%.
In the case of `CNC(=O)c1cc2c(ccc3ccccc32)oc1=N`, the inhibition is reported as 82.8% (active) and the inhibition (retest duplicate average) is reported as 162%.
With `CCCc1cc(=O)oc2c(C)c(O)c(CN3CCCCC3)cc12` the inhibition was 70.4% (active) and the inhibition (retest duplicate average) was 121%.
With `CCOC(=O)c1cc2n(c1N)-c1ccccc1C2=O` the inhibition was 2.2% (inactive).
For `CCCCCCCC[n+]1cccc(C(=O)N2c3c(nc(N)[nH]c3=O)NC(C)C2C)c1` (centres undefined), the inhibition was 3.4% (inactive).
With `CC(C)N1C(=S)SC(C)(C)C1n1oc(=O)n(-c2ccc(Cl)c(Cl)c2)c1=O` (centres undefined) the inhibition was 4.2% (inactive).
With `CCN1C(=O)/C(=C2/Sc3ccccc3N2CCCS(=O)(=O)O)SC1=S` the inhibition was 82.6% (active) and 93.8% (active) and the inhibition (retest duplicate average) was 113% and 124%.
With `CC(C)(C)c1ccc(C(=O)NCC(=O)OCN2C(=O)c3ccccc3C2=O)cc1` the inhibition was 4.7% (inactive).
With `COCc1[nH]nc2c1C(C1C=CCCC1)C(C#N)=C(N)O2` (centres undefined) the inhibition was 3.6% (inactive).
`Cc1cc(=O)[nH]c(N/N=C/c2c(C)nn(-c3ccccc3Cl)c2Cl)n1` was tested, and the inhibition was -3% (inactive).
In the case of `CCO[C@H]1OC(C(=O)NCc2ccccc2)=C[C@@H](c2coc3ccccc3c2=O)[C@@H]1CCCO`, the inhibition is reported as -0.8% (inactive).
`CC(C)n1c(-c2ccncc2)n[nH]c1=S` was tested, and the inhibition was -1.2% (inactive).
In the case of `C/C(=N/OC(=O)c1c(-c2c(F)cccc2Cl)noc1C)c1cnccn1`, the inhibition is reported as 0.1% (inactive).
In the case of `CCN1CCc2nc(NC(=O)c3cc(F)c(F)cc3Cl)sc2C1`, the inhibition is reported as 52.5% (active) and the inhibition (retest duplicate average) is reported as 76.5%.
In the case of `COc1ccc(CCNC(=O)c2ccco2)cc1`, the inhibition is reported as -1.4% (inactive).
For `CCOC(=O)c1c(NC(=S)Nc2ccccc2)sc2c1CCN(C)C2`, the inhibition was 159% (active) and the inhibition (retest duplicate average) was 140%.
For `CC(C)c1ccc(Nc2ncccc2C#N)cc1`, the inhibition was 2.1% (inactive).
`O=C(CN1CCN(S(=O)(=O)/C=C/c2ccccc2)CC1)Nc1ccc(N2CCOCC2)cc1` was tested, and the inhibition was 1.4% (inactive).
`O=c1cc(CN2CCN(S(=O)(=O)/C=C/c3ccccc3)CC2)c2ccc(O)cc2o1` was tested, and the inhibition was 130% (active) and the inhibition (retest duplicate average) was 146%.
In the case of `COC(=O)CCCC1=CC2=CC(=O)C(C)(OC(=O)c3cccs3)C(=O)C2=CN1CC(C)C` (centres undefined), the inhibition is reported as -2.8% (inactive).
With `COc1ccc(C2=NN(c3ccccc3)C(c3cccs3)C2)cc1` (centres undefined) the inhibition was 6% (inactive).
`COC(=O)C1=CN(C)C=C(C(=O)OC)C1c1ccc(Cl)cc1Cl` was tested, and the inhibition was 60.9% (active) and the inhibition (retest duplicate average) was 91.8%.
`O=C(Nc1cc2ccccc2oc1=O)C1CCCCC1` was tested, and the inhibition was -0.3% (inactive).
With `CCS(=O)(=O)c1ccc(O)c(NC(=O)COc2ccc(Cl)cc2)c1` the inhibition was 0.3% (inactive).
`COc1cccc(NC(=O)CN(C)C(=O)/C=C/c2cc(OC)ccc2OC)c1` was tested, and the inhibition was -3.2% (inactive).
For `N#CC1=C(N)Oc2c(ccc3cccnc23)C1c1ccncc1` (centres undefined), the inhibition was -1.6% (inactive).
`Cc1ccnc(N2CCC(C(=O)NC3CCCCCC3)CC2)n1` was tested, and the inhibition was 0.3% (inactive).
For `C=CCCN(Cc1ccccc1)S(=O)(=O)c1ccccc1Br`, the inhibition was -2.3% (inactive).
With `CC(C)(C)c1ccc(/C=C2\Oc3c(ccc(O)c3CN3CCN(CCO)CC3)C2=O)cc1` the inhibition was 90.1% (active) and the inhibition (retest duplicate average) was 70.6%.
For `COc1cccc(C(=O)c2cc3ccc(O)cc3oc2=O)c1`, the inhibition was 165% (active) and the inhibition (retest duplicate average) was 194%.
For `Cn1ncc(Br)c1C(=O)NCc1cccs1`, the inhibition was -0.4% (inactive).
For `COc1ccc2c(c1)CCc1c(C(=O)N3CCCC3)noc1-2`, the inhibition was -2.4% (inactive).
In the case of `CCOC(=O)C1CCN(C(=O)C2(NC(=O)Nc3cccc(F)c3)CCCCC2)CC1`, the inhibition is reported as -6.4% (inactive).
For `NS(=O)(=O)c1ccc(NC2=CC(c3ccc(F)cc3)N(c3ccc(S(N)(=O)=O)cc3)C2=O)cc1` (centres undefined), the inhibition was -4.3% (inactive).
For `CC(=O)c1sc(NC(=O)CCCOc2ccccc2C)nc1C`, the inhibition was 0% (inactive).
With `O=C1c2ccccc2S(=O)(=O)N1CC(O)Cn1c2ccccc2c2ccccc21` (centres undefined) the inhibition was 4.1% (inactive).
In the case of `CC(=O)Nc1ccc(Sc2ccccc2C(=O)N2CCCC2)cn1`, the inhibition is reported as -3.9% (inactive).
For `CC(=O)c1cc(C#N)c(SCC(=O)Nc2nccs2)nc1C`, the inhibition was -3.8% (inactive).
In the case of `O=C(COc1cccc(F)c1)Oc1ccc(C(=O)c2ccccc2)cc1`, the inhibition is reported as 0.2% (inactive).
For `COc1cccc(OCCCN2CCCCCC2)c1`, the inhibition was -44.8% (inactive).
`CCOc1ccc(C(=O)NCCCN2CCCC2=O)cc1` was tested, and the inhibition was -3.7% (inactive).
`COc1ccccc1/C=C/C1=NC(=C\N(C)C)/C(=O)O1` was tested, and the inhibition was 89.1% (active) and the inhibition (retest duplicate average) was 91.9%.
With `CS(=O)(=O)c1sc2nc(-c3ccccc3)cc(-c3ccccc3)c2c1N` the inhibition was 83.9% (active) and the inhibition (retest duplicate average) was 108%.
For `CCOC(=O)c1c(C)c(C(=O)NCCc2ccc(S(N)(=O)=O)cc2)c(C)n1CC`, the inhibition was -1.6% (inactive).
In the case of `CC(C)N(Cc1ccccc1)C(=O)COC(=O)c1cnccn1`, the inhibition is reported as -2.4% (inactive).
